Source: PubChem
G9a block: inhibitors of human histone lysine methyltransferase G9a; 350,000 tested, 8.8% active; AID 504332; Potency, µM (series often up to 102 µM), usual class: inhibitors; G9a H3K9 monomethylation, AlphaScreen, 2 h; note: nearly all actives have a fitted effect of over 75% in size
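Readings reflect AlphaScreen signal from monomethyl-H3K9 antibody detection. HMT at 20 nM; substrate b-H3K9 500 nM; cofactor SAM 20 uM; 2 h RT reaction; compounds tested as titrations in qHTS with 15 min preincubation.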
JMJD2A Tudor inh: JMJD2A Tudor domain (human) inhibition | Potency, µM (series often up to 114 µM), usual class: inhibitors | O75164 | 390,000 tested, 4.4% active | AlphaScreen JMJD2A-Tudor / H3K4me3 peptide binding; note: nearly all actives have a fitted effect of over 50% in size
Target sequence (O75164 whole entry, looked up, the tested form may be a part): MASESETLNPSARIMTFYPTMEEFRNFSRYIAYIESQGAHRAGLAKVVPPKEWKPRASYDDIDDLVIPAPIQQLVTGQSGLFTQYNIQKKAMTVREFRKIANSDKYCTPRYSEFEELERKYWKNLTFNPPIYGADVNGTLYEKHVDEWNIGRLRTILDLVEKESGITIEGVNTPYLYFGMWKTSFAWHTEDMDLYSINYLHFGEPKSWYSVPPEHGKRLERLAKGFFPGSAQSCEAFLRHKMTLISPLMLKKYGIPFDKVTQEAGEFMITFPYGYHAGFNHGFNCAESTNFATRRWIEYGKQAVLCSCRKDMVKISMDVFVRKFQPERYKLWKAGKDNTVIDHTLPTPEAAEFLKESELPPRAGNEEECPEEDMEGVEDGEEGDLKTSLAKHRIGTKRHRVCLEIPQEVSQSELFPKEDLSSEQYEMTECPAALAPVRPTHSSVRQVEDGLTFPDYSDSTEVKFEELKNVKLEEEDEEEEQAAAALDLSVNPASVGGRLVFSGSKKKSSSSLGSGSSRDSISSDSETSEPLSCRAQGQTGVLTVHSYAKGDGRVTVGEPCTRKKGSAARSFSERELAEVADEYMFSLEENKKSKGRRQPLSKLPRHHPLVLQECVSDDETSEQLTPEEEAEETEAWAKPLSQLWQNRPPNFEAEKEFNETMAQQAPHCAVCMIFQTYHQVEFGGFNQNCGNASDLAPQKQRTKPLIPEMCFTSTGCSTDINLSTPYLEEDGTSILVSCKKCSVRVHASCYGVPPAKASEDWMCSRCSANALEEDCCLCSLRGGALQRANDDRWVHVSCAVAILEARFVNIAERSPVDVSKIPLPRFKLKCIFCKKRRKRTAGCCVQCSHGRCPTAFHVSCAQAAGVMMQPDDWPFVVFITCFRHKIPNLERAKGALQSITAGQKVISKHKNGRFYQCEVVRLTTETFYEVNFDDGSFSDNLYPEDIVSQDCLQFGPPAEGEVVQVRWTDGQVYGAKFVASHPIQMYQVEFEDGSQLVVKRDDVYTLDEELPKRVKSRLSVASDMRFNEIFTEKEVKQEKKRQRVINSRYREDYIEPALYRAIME
PI5P4Ka inh: inhibitors of human PI5P4K alpha | AID 652105 | 330,000 tested, 1.2% active | PI5P4Kalpha enzyme, ADP-Glo luminescence, 60 min; stronger effect = lower value | max response, %; active = max response of -50% or lower; inconclusive = between -30% and -50%; inactive = -30% or higher; note: value at the top dose of about 77 µM
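PI5P4Kalpha ADP-Glo assay; 5 microM ATP final; 60 min RT reaction; HEPES pH 7.4/EGTA/CHAPS, 5% DMSO; controls lacking substrate or enzyme; luminescent end-point.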
HP1b chromo inh: blocks HP1-beta chromodomain binding to methylated histone tails | P83916 | AlphaScreen HP1-beta / biotin-H3K9me3 peptide binding | Potency, µM (series often up to 114 µM), most hits filed as inhibitors | 390,000 tested, 0.56% active; note: nearly all actives have a fitted effect of over 70% in size
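AlphaScreen: HP1-beta (50 nM) preformed 30 min with biotin-H3(1-18)K9me3 peptide (50 nM) in PBS pH 7.4, 0.01% Tween-20. Compound added for 30 min at RT, then streptavidin donor/nickel chelate acceptor beads (10 ug/mL) for 30 min.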
BAZ2B block: inhibitors of human BAZ2B bromodomain; AID 504333; AlphaScreen BAZ2B-H3K14Ac peptide displacement; Potency, µM (series often up to 114 µM), actives largely listed as inhibitors; Q9UIF8; 360,000 tested, 4.4% active; note: nearly all actives have a fitted effect of over 60% in size
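Protein-peptide AlphaScreen: BAZ2B 50 nM, b-H3K14Ac 50 nM, 1x PBS pH 7.4 + 0.01% Tween-20. Preincubation 30 min RT; cpd 30 min RT (top 110 uM); beads 20 min RT, light-protected.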
L3MBTL1 inh: inhibitors of human L3MBTL1; Q9Y468; AlphaScreen L3MBTL1–H3K9me1 peptide binding; 230,000 tested, 0.66% active; Potency, µM (series often up to 57.1 µM), usual class: inhibitors; note: nearly all actives have a fitted effect of over 60% in size
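First, the protein-peptide complex forms for 30 min at room temperature (L3MBTL1 50 nM, biotinylated H3K9me1 peptide 75 nM). Next, compounds are pin-transferred and incubated 30 min. Finally, AlphaScreen beads are added and read after 30 min.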
Numbers stand for hits; i = inactive; ? = inconclusive; nt = no result given; ! = a repeat was not active; [ ] = another dose, or the depositor's remark. In the library only some 11% were active in any assay of this set; here they are far more common. Unless noted, calls come from the whole dose curve; as a rule, active = well fitted inhibition curve with a large enough effect; inconclusive = small, poorly fitted or top-dose-only effect; inactive = no such curve, though single readings can be large or run the other way.

SMILES | G9a block | JMJD2A Tudor inh | PI5P4Ka inh | HP1b chromo inh | BAZ2B block | L3MBTL1 inh
CCCCOc1ccc(C2/C(=C(\O)c3ccc4c(c3)OCCO4)C(=O)C(=O)N2CCCN2CCOCC2)cc1 (stereo not drawn) | ? | i | i | i | i | nt
CCOC(=O)C1CCCN(C(=O)c2cc(-c3ccncc3)nc3ccccc23)C1 (stereo not drawn) | i | i | i | i | i | i
CC(C)(C)c1ccc(OCCn2ccccc2=O)cc1 | i | 3.55µM | i | i | i | i
CCCN1CCC(NC(=O)Nc2ccc([N+](=O)[O-])cc2)CC1 | i[12.7 µM] | i | i | i | i | i
Cc1c(C2Nc3ccccc3C(=O)N2O)cnn1C (stereo not drawn) | 10µM | ? | i | i | i | i
COC(=O)c1c(NC(=S)Nc2ccc(C(=O)N3CCOCC3)cc2)sc2c1CCC2 | 50µM | i | i | i | i | i
CCOc1ccc(N2CC(NC(=O)c3ccc(S(=O)(=O)N4CCCCC4)cc3)CC2=O)cc1 (stereo not drawn) | i | i | nt | i | i | nt
COc1ccc(-c2nc(N3CCN(C)CC3)sc2-c2ccc(OC)cc2)cc1 | 14µM | 22µM | i | 50µM | 28µM | nt
COc1ccc(CN(C)CC(=O)NC(C)c2ccccc2)c(OC)c1 (stereo not drawn) | ? | 1.8µM | i | ? | 56µM | nt
COc1ccc(N2C(=O)Cc3cc(OC)c(OC)cc3C2c2ccc(F)cc2)cc1 (stereo not drawn) | i | i | nt | i | i | nt
CCOc1ccc(/C=N/NC(=O)C(=O)N2CCCCCC2)c2ccccc12 | i | i | i | i | 71µM | nt
NC(=O)[C@@H]1CCCCNc2c(I)cc([N+](=O)[O-])cc2C(=O)N[C@@H](CCC(=O)O)C(=O)N[C@@H](CO)C(=O)N1 | 39.8µM | i | i | i | i | ?
CN(C)c1ccc(C(CNC(=O)c2ccc(C(C)(C)C)cc2)N2CCCC2)cc1 (stereo not drawn) | 16µM | 45µM | nt | ? | 28µM | nt
Cc1cccc(C)c1NC(=O)CN(C)CC(=O)Nc1ccccc1Oc1ccccc1 | i | i | i | i | i | i
CCCC(O)c1nc2ccccc2n1Cc1ccccc1OC (stereo not drawn) | i | i | nt | i | ? | nt
COCC(=O)Nc1nc2n(n1)C(c1ccccc1)CC(c1ccc(OC)cc1)N2 (stereo not drawn) | ? | 56µM | nt | i | ? | i
CN(C(=O)Nc1cn(C)c(=O)c2ccccc12)c1ccccc1 | ? | i | nt | i | i | nt
COc1ccc(O)c(/C=N/c2nc3ccccc3n2C)c1 | i | i | i | i | i | i
CCOC(=O)C1CCN(C(=O)c2nn(-c3ccc(OC)c(Cl)c3)c(=O)c3c2c2ccccc2n3C)CC1 | i | i | nt | i | nt | nt
Cc1cc(OCCN2CCCC2)ccc1[N+](=O)[O-] | 7.94µM | 3.16µM | i | i | ? | i
COC(=O)c1ccc(C2/C(=C(/O)c3ccc4c(c3)CC(C)O4)C(=O)C(=O)N2Cc2ccncc2)cc1 (stereo not drawn) | 45µM | i | i | i | ? | nt
Cc1ccc(S(=O)(=O)O/N=C2/CCCc3occc32)cc1 | 50µM | ? | i | i | i | i
CCOc1ccc2nc(NC3=NC(c4ccc(OC)cc4)CC(=O)N3)nc(C)c2c1 (stereo not drawn) | 10µM | 79µM | nt | ? | i | i
CCOc1ccc(CNC(=O)CCCn2c(=O)c3cccn3c3cccnc32)cc1 | i | i | nt | i | i | nt
CCN(CC)CCN(C(=O)c1cccc(N2C(=O)CCC2=O)c1)c1nc2cc3c(cc2s1)OCO3 | 50µM | i | i | i | nt | nt
SMILES | G9a block | JMJD2A Tudor inh | PI5P4Ka inh | HP1b chromo inh | BAZ2B block | L3MBTL1 inh
Cc1ccccc1C(=O)Nc1ccc(O)c2c(=O)cc(-c3ccccc3Cl)oc12 | i | i | i | i | i | nt
COc1ccc(C2CC(=O)c3cc(-c4nc(-c5cccc([N+](=O)[O-])c5)cs4)c(=O)n(-c4ccccc4C)c3C2)cc1 (stereo not drawn) | 3.55µM | i | nt | i | ? | nt
Cc1c(-c2ccccc2)c(=O)oc2c(CN3CCCC3)c(O)ccc12 | i | i | nt | i | i | nt
CN(C)c1ccc(/C=C2\N=C(C(C)(C)C)OC2=O)cc1 | 45µM | i | i | i | ? | nt
Cc1no[n+]([O-])c1COc1ccc(/C=C2\NC(=S)NC2=O)cc1 | i | i | i | i | i | nt
Cc1ccccc1OCCC(=O)N1CCN(S(=O)(=O)c2ccc(Cl)cc2)CC1 | 45µM | i | i | i | i | i
COc1ccc(/C=N/NC(=O)/C(=C/c2ccccc2)CCO)cc1 | i | 79µM | i | i | i | i
COc1cc(OC)c(OC)cc1CN1CCN(Cc2cccc(F)c2)CC1 | ? | 56µM | i | i | i | i
Cc1ccc2nc(Nc3nc(-c4ccccc4)cc(=O)[nH]3)nc(C)c2c1 | i | i | i | i | i | i
Cc1ccc(/C=C2\C(=O)ON=C2c2ccccc2)o1 | i | i | i | ? | i | i
Cc1cc(/C=C2\SC(=S)NC2=O)c(C)n1C1CC1 | ? | 45µM | nt | i | 45µM | i
CCc1ccc(CN(Cc2ccco2)c2cnc(S(C)(=O)=O)nc2C(=O)Nc2ccc(C)c(Cl)c2)cc1 | i | i | nt | i | i | nt
Cc1ccccc1CN1C(=O)c2ccccc2Sc2ccc(C(=O)NC3CCCC3)cc21 | i | i | nt | i | i | nt
Cc1c(Cl)cccc1NC(=O)Nc1nnc(N(C)C2CCCCC2)s1 | i | i | nt | i | ? | nt
COc1ccc2c(c1OC)C(=O)OC2[C@H]1c2c(cc3c(c2OC)OCO3)CCN1C (stereo partly drawn) | i[12.7 µM] | nt | nt | nt | nt | nt
COCCCn1c(SCC(=O)Nc2oc(C)c3c(C)n[nH]c(=O)c23)nc2ccccc2c1=O | 50.1µM | i | i | i | i | i
Cc1ccccc1[C@@H](OCCN(C)C)c1ccccc1 | i[21.5 µM] | nt | nt | nt | nt | nt
Nc1cc(N)nc(SCC(=O)c2ccc3c(c2)NC(=O)CO3)n1 | 35µM | i | i | i | i | i
COC(=O)c1c(NC(=O)CCCOc2cccc(C)c2)sc2c1CCC2 | i | i | nt | i | i | nt
COc1cccc(NC(=O)Cn2cc(C(=O)c3ccco3)c3ccccc32)c1 | i | i | nt | i | i | nt
COc1ccccc1-c1nc(S(=O)(=O)c2ccc(Cl)cc2)c(N2CCCCCC2)o1 | ? | i | nt | i | i | nt
O=C(CSc1nnc(CNC(=O)c2c(F)cccc2F)o1)NCc1ccco1 | nt | i | ? | i | 70.8µM | nt
O=C(O)COc1ccccc1/C=C1\SC(=S)N(/N=C/c2ccccc2O)C1=O | i[2.33 µM] | ? | i | i | 56µM | i
CCN(N)C(=S)Nc1ccc(F)cc1 | ? | i | i | i | i | i
COc1ccc(OC)c(CNC(=O)C2CCCCN2S(=O)(=O)c2ccc(F)cc2)c1 (stereo not drawn) | i | i | nt | i | i | nt
SMILES | G9a block | JMJD2A Tudor inh | PI5P4Ka inh | HP1b chromo inh | BAZ2B block | L3MBTL1 inh
CC(=O)OCC1=C(C(=O)O)N2C(=O)[C@@H](NC(=O)Cc3cccs3)[C@H]2SC1 | 7.5µM! | 79µM | ? | i | 50µM | ?
Cc1[nH]n(-c2ccccc2)c(=O)c1/C=N/NC(=O)c1cccc([N+](=O)[O-])c1 | i[2.33 µM] | i | i | i | i | i
Clc1ccc2nc(NCc3ccccc3)c3nncn3c2c1 | i | i | nt | i | i | nt
Cc1cc(Cn2ccnc2)c(C)c([N+](=O)[O-])c1Cn1ccnc1 | i | i | i | i | 79.4µM | nt
O=C(NC(=S)Nc1cccc2cc(O)ccc12)c1ccccc1Br | 32µM | ? | i | i | ? | nt
Cc1ccccc1S(=O)(=O)Cc1ccc(C(=O)NCc2ccco2)o1 | i | 16µM | i | i | i | nt
